The values that follow come from PubChem BioAssay.

Test [1] is described as follows: A549 cell viability effects, profiling panel, calcein-AM fluorescence, 48 h, basal (AID 1162). As to conditions: higher = more signal.
Test [2] in a line: adipocyte viability effects, profiling panel, cell-based, 3T3-L1 adipocytes, calcein-AM fluorescence, 48 h, basal (AID 1163). As to conditions: 3T3-L1 adipocytes viability, higher = more signal.
A short description of test [3]: HepG2 cell viability effects, profiling panel, calcein-AM fluorescence, 48 h, basal (AID 1164). The conditions noted are these: higher = more signal.
The nature of test [4]: MM1S cell viability effects, profiling panel, calcein-AM fluorescence, 48 h, basal (AID 1165).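 Further: viability of MM1S multiple myeloma cells under basal unstimulated conditions.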 The conditions noted are these: higher = more signal.
A short description of test [5]: basal RPMI8226 viability, no added stimulus, profiling panel, cell-based, calcein-AM fluorescence, 48 h, PK04 Diversity Set (AID 1166).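 Further: cells grown under basal conditions without added stimulus.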 The conditions noted are these: RPMI8226 myeloma viability, higher = more signal.
A short description of test [6]: basal HepG2 mitochondrial membrane potential changes, profiling panel, cell-based, JC-1 fluorescence, 24 h, 100 nL compound (AID 1167). As to conditions: higher = more signal.
Test [7] can be described thus: basal 3T3-L1 adipocyte mitochondrial potential changes, profiling panel, cell-based, JC-1 fluorescence, 3T3-L1 adipocytes, 24 h, 100 nL compound (AID 1168). As to conditions: JC-1 mitochondrial fluorescence, higher = more signal, called active from +8 up or from −8 down.
Test [8] in a line: basal RPMI8226 mitochondrial membrane potential changes, profiling panel, cell-based, JC-1 fluorescence, 24 h, 100 nL compound (AID 1169). The conditions noted are these: RPMI8226 myeloma, JC-1 mitochondrial potential fluorescence, higher = more signal.
Test [9] in a line: basal MM1S mitochondrial membrane potential changes, profiling panel, cell-based, JC-1 fluorescence, 24 h, 100 nL compound (AID 1170). The conditions noted are these: higher = more signal.
A short description of test [10]: A549 lung cancer cell viability effects, profiling panel, resazurin fluorescence, 24 h, PK04 Diversity Set (AID 1171). As to conditions: higher = more signal, called active from +8 up or from −8 down.

The source made the active and inactive calls.
Further: test concentration not given here.

As to `COC(=O)[C@@]1(Cc2ccc(OC)cc2)[C@H]2c3cc(C(=O)N(C)C)n(CCc4ccc(OC)c(Br)c4)c3C[C@H]2CN1C(=O)c1ccccc1`, the z-score was -1.55 in [1]; -1.08 in test [2]; -0.992 in [3]; -1.6 in test [4]; -4.57 in [5]; 2.92 in test [6]. The z-score in test [7] was -1.39 (inactive); in [8] it was -0.855; in test [9] it was -2.23; in test [10], -1.39 (inactive).

With `CN1CCC(CCCO)=CC1C1CC1` (stereo not given), the z-score in test [1] is 0.4; in test [2], 0.852; in test [3], -0.879; in test [4] it was -0.833; in test [5], 0.174; in [6], 1.32. Moreover, the z-score in [7] was 0.57 (inactive); in test [8], 0.201; in test [9], 0.389; in test [10], -0.0682 (inactive).

Consider `C=CC[C@]1(C(=O)O)N=C(c2ccc(OCCCO)cc2)O[C@H]1c1ccccc1N=[N+]=[N-]`, for which the z-score in [1] was 0.144; in test [2], 0.722; in [3], -0.489; in test [4] it was -2.19; in test [5] it was -0.0144; in test [6], 0.0206. Moreover, the z-score was 0.504 (inactive) in test [7], -0.837 in [8], -0.783 in test [9] and 0.909 (inactive) in [10].

As for `O=C1C2C=CC(C(O)Cc3ccccc3)N(Nc3ccc([N+](=O)[O-])cc3)C2C(=O)N1c1ccccc1` (stereo not given), the z-score is -0.356 in [1]; -0.116 in test [2]; 0.0181 in test [3]; 0.568 in test [4]; -0.0631 in test [5]; -1.36 in [6]. The z-score in test [7] is 0.0226 (inactive); in test [8], 0.517; in test [9], -0.876; in test [10] it was 0.007 (inactive).

On to `Cc1ccc(S[C@]2(C(=O)NC3CC3)CC(=O)N(Cc3cc(C(F)(F)F)cc(C(F)(F)F)c3)[C@@H]2c2ccc(CO)cc2)cc1`, for which the z-score in test [1] is 0.902; in [2], 1.69; in test [3] it was 0.445; in [4], 0.239; in test [5], 0.16; in test [6], 0.259. The z-score in test [7] was -0.472 (inactive); in test [8], -0.718; in test [9], -0.792; in test [10] it was 0.968 (inactive).

Take `O=C(NCc1ccccc1)[C@@]1(Cc2ccccc2)COC(c2ccc(OCCCO)cc2)=N1`: the z-score in test [1] was -1.65; in test [2], -2.05; in test [3], -2.78; in [4], -3.58; in [5], -3.06; in test [6] it was -2.97. For the same compound, the z-score was 0.558 (inactive) in test [7], -1.06 in [8], -2.9 in test [9] and -2.77 (inactive) in test [10].

For the compound `COCCOC(=O)N1C(=O)[C@@]2(c3cc(C#CC4=CCCCC4)ccc31)[C@H](C(=O)NC[C@H](O)c1ccccc1)[C@H]1C(=O)O[C@H](c3ccccc3)[C@H](c3ccccc3)N1[C@@H]2c1ccc(OCCO)cc1`, the z-score in [1] was -0.602; in test [2], -0.39; in test [3], -0.199; in test [4], -1.89; in test [5], -1.63; in [6], -1.92. The z-score in test [7] is 0.449 (inactive); in [8], -0.704; in test [9], -1.65; in [10], -0.355 (inactive).

In the case of `COC(=O)[C@@]1(Cc2ccccc2N=[N+]=[N-])N=C(c2ccc(OCCCO)cc2)O[C@H]1c1ccccc1CN=[N+]=[N-]`, the z-score in [1] is -2.82; in [2], 0.128; in test [3], -5.51; in [4], -3.55; in test [5], -3.96; in test [6], -1.98. Besides, the z-score in test [7] was 1.69 (inactive); in test [8], -0.822; in [9], -2.91; in test [10], -3.26 (inactive).

For `COC(=O)[C@@]1(Cc2ccccc2)[C@H]2c3cc(C(=O)N4CCCC4)n(CCN4CNCC4=O)c3C[C@H]2CN1C(=O)c1ccccc1`, the z-score is -0.626 in test [1]; 0.337 in test [2]; -0.509 in test [3]; 0.312 in [4]; 0.261 in test [5]; -0.314 in test [6]. Besides, the z-score in test [7] is 0.251 (inactive); in test [8], -0.185; in test [9], -0.777; in test [10], 0.0269 (inactive).

`CCOC(=O)C[C@H]1[C@H](OC(=O)c2cc3ccccc3oc2=O)[C@@H](NC(=O)C2CCCCC2)c2cc(OCCCO)ccc2N1C(=O)c1ccc2ccccc2n1`: the z-score in [1] is -0.133; in test [2] it was 0.536; in [3], 0.312; in test [4], 0.0733; in [5] it was -0.253; in test [6], 0.0115. For the same compound, the z-score was -0.734 (inactive) in [7], 0.322 in test [8], -0.166 in test [9] and 0.164 (inactive) in [10].

Consider `O=C(NCc1ccccc1)c1ccc(Br)cc1[N+](=O)[O-]`, for which the z-score in [1] is -0.787; in test [2], 0.0153; in [3] it was 0.0565; in test [4], -0.0086; in test [5], 0.287; in [6], -0.0457. For the same compound, the z-score in test [7] is 0.346 (inactive); in test [8] it was -0.745; in [9], 0.189; in test [10] it was 0.0828 (inactive).

Turning to `COc1ccc([Si](C)(C)[C@H]2[C@H](CCO)O[C@@]3(C(=O)N(Cc4ccc(N5CCCCC5=O)cc4)c4ccccc43)[C@@H]2C)cc1`, the z-score in test [1] was -0.124; in test [2], 0.705; in test [3], -0.263; in test [4], -2.59; in test [5], -0.628; in test [6], 1.05. For the same compound, the z-score in [7] was 1.04 (inactive); in test [8] it was -0.48; in test [9], -0.119; in test [10], -2.32 (inactive).

Regarding `CCC(=O)[C@]12O[C@@]3([C@@H]4C(=O)OCC[C@@H]41)N(Cc1ccccc1)C(C)=C(C(=O)OC)[C@@H](c1ccccc1)N3C2=O`, the z-score is 0.997 in test [1]; 0.873 in test [2]; -0.356 in test [3]; 0.0552 in test [4]; 1.08 in test [5]; 0.499 in test [6]. The z-score is 0.995 (inactive) in test [7], -0.752 in test [8], -0.226 in [9] and 0.26 (inactive) in test [10].

With `O=C1O[C@@H](c2ccccc2)[C@@H](c2ccccc2)N2[C@@H](c3ccc(O)cc3)[C@]3(C(=O)Nc4ccccc43)[C@@H](C(=O)N3CCN(c4ncccn4)CC3)[C@H]12`, the z-score in test [1] was 0.661; in [2], -0.957; in test [3], 1.15; in test [4], -1.16; in test [5], -1.77; in test [6] it was -0.235. Further, the z-score in test [7] was 1.72 (inactive); in test [8] it was -0.455; in [9], -0.618; in [10], -0.133 (inactive).
